This note sets out measurements from PubChem BioAssay (NCATS).

The structures appear in SMILES notation. A number with no mark means an inactive call. Records with an inconclusive call do not appear. Calls of active or inactive are those of the source. Unless noted, calls come from the whole dose curve; as a rule, active = well fitted curve in either direction with a large enough effect (not every such curve was filed as active); inconclusive = small, poorly fitted or top-dose-only effect, or another doubt; inactive = flat fitted curve, though single readings scatter.

In experiment [1] the target is Lysosomal acid glucosylceramidase (Homo sapiens) (UniProt P04062). The experiment is described as follows: Glucocerebrosidase-p2 (AID 348; in the data active = potency below about 10 µM; note: potency is the fitted concentration of half-maximal effect). The note with it: purified GBA, blue fluorogenic substrate, 40 min. The essentials: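 Normal human glucocerebrosidase (0.2 nM) with blue fluorogenic substrate (80 uM final) in citrate/phosphate pH 5.9 with 10mM sodium taurocholate, 0.01% tween-20; 40 min RT, NaOH/glycine stop; fluorescence Ex 365/Em 440; AC50 from a titration from 0.6 nM upwards.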

Experiment [2] is described as follows: AP1 Signaling Pathway (AID 357).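 Note: ME-180 reporter cells stimulated with EGF at its EC50 level; % is set by controls: 0 for no effect and ±100 for the full control effect.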 The following applies: ME-180 AP-1-bla reporter, EGF-induced, beta-lactamase ratio, 5 h; at 7.69 µM (top of the series) unless noted. The essentials: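 Titration-series screen for positive or negative modulators of EC50 EGF-induced signaling in ME-180 cells carrying an AP-1-driven beta-lactamase reporter. After 5 hours at 37 degrees Celsius, CCF4 460nm/530nm emission ratio gave %Activity; AC50 values derived.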

The target of experiment [3] is Cytochrome P450 1A2 (Homo sapiens) (UniProt P05177). In words: p450-cyp1a2 (AID 410; calls by dose curve; note: potency is the fitted concentration of half-maximal effect;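 for activity change, negative = inhibition: -100% = full effect of reference inhibitor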). The note with it: recombinant CYP1A2, luciferin-ME demethylation, luminescence; series mostly up to 11.4 µM. The essentials:
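20nM CYP1A2, 100uM Luciferin-ME (=Km), 100mM KPO4; cpd 10 min RT; +NADPH regen, 60 min RT; stop/detect 20 min; luminescence. Normalized to furafylline 57 uM = full inhibition.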

The nature of experiment [4]: NFAT Signaling Pathway (AID 444).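 Note: carbachol stimulus at about its EC50 of 1 µM final; % is set by controls: 0 for no effect and ±100 for the full control effect.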 The following applies: Jurkat NFAT-bla M1, carbachol, beta-lactamase ratio, 5 h; at 7.69 µM (top of the series) unless noted. The essentials:
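Jurkat cells carrying an NFAT-driven β-lactamase reporter and co-transfected muscarinic M1 receptor were treated with compound plus carbachol (1 uM final, an EC50 level) for 5 h at 37 °C. CCF4 loading followed for 1 h at RT; 460/530 nm ratio gave %activity.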

The nature of experiment [5]: Stat Signaling Pathway (AID 446).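 Note: ME-180 cervical cancer cells given 40 pM IL-6 alongside compound; SIE-controlled beta-lactamase reporter measured as 460/530 nm FRET emission ratio; % is set by controls: 0 for no effect and ±100 for the full control effect.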 The note with it: ME-180 (cervical carcinoma) SIE beta-lactamase reporter, IL-6 stimulated, 5 h; at 7.69 µM (top of the series) unless noted. The essentials:
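Compound effects on IL-6-induced STAT reporter activity were measured in ME-180 cells. After overnight culture, cells were co-treated with 40 pM IL-6 for 5 hrs before beta-lactamase substrate loading at room temperature.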

Experiment [6] addresses Glucocorticoid receptor (Homo sapiens) (UniProt P04150). The experiment is described as follows: GR-GFP Redistribution (AID 450;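 active = compounds whose dose series gives a full or clear partial fitted curve of increased nuclear translocation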; note: potency is the fitted concentration of half-maximal effect). The following applies: U2OS GR-GFP nuclear translocation, laser cytometry, 2 h.
For experiment [7] the target is unchanged. In words: GR-EFC Redistribution (AID 451; calls by dose curve; note: potency is the fitted concentration of half-maximal effect). The following applies: CHO-K1 GR-EFC translocation, beta-gal luminescence, 2 h. The essentials: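 CHO-K1 cells stably expressing nuclear-localized β-gal enzyme acceptor and GR fused C-terminally to the enzyme donor fragment; ligand-driven nuclear translocation restores β-gal by complementation. Compounds titrated up to 46 uM final, 2 h at 37 °C; luminescence read.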

For experiment [8], the target named is Mitogen-activated protein kinase 10 (Mus musculus) (UniProt Q61831). In words: JNK3 AlphaScreen Assay (AID 530).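 Note: kinase came from lysate of stimulated human HepG2 cells; % is set by controls: 0 for no effect and ±100 for the full control effect.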 The following applies: JNK3 lysate, c-Jun phosphorylation; series mostly up to 11.4 µM. The essentials: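 Biotinylated GST-cJun(1-79) served as substrate for JNK3 in HepG2 lysates stimulated with IL-1beta and TNF-alpha. ATP was 10 uM final, pH 7.6. Ser73 phosphorylation was quantified by AlphaScreen (680 nm excitation).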

Experiment [9] addresses 3',5'-cyclic-AMP phosphodiesterase 4B (Homo sapiens) (UniProt Q07343). The experiment is described as follows: qHTS Assay for Inhibitors of PDE-IV (AID 607; active = well fitted activation curve with a large enough effect in the main read-out, with a control signal flat, not every such curve was filed as active; note: % of control where 0% means no effect). The following applies: HEK293 ACTOne CNG channel cells, membrane potential fluorescence; series mostly up to 22.9 µM. The essentials: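 ACTOne HEK293 cells carry a modified cAMP-gated CNG channel and express endogenous PDE4; plated 1000 cells/well, compounds up to 22.9 uM final. Membrane-potential dye fluorescence (ex 535/em 590) was read; parental cells received 10 uM forskolin + 100 uM RO 20-1724.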
(In general: In qHTS, concentration-response curves come from the screen itself.)

3',5'-cyclic-AMP phosphodiesterase 4B (Homo sapiens), sequence (Q07343 whole entry, looked up): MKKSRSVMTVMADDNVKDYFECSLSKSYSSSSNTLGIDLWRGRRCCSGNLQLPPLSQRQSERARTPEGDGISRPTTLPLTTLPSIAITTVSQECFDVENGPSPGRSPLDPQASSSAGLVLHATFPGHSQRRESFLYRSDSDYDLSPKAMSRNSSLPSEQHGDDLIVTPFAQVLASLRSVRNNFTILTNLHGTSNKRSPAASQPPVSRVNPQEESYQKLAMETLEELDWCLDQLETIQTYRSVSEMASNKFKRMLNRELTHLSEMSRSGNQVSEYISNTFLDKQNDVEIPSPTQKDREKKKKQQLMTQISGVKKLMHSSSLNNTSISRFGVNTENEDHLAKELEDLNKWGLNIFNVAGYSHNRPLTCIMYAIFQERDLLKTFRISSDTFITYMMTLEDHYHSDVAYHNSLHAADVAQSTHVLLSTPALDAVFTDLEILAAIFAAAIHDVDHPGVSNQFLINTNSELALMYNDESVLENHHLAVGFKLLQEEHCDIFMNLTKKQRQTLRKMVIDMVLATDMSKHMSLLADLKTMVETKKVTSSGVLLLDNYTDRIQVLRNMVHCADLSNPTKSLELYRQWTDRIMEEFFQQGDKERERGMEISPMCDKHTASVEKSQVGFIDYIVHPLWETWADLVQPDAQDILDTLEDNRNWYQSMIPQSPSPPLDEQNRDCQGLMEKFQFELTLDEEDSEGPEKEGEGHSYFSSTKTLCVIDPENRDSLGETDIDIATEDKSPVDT
Glucocorticoid receptor (Homo sapiens), sequence (P04150 whole entry, looked up, the tested form may be a part): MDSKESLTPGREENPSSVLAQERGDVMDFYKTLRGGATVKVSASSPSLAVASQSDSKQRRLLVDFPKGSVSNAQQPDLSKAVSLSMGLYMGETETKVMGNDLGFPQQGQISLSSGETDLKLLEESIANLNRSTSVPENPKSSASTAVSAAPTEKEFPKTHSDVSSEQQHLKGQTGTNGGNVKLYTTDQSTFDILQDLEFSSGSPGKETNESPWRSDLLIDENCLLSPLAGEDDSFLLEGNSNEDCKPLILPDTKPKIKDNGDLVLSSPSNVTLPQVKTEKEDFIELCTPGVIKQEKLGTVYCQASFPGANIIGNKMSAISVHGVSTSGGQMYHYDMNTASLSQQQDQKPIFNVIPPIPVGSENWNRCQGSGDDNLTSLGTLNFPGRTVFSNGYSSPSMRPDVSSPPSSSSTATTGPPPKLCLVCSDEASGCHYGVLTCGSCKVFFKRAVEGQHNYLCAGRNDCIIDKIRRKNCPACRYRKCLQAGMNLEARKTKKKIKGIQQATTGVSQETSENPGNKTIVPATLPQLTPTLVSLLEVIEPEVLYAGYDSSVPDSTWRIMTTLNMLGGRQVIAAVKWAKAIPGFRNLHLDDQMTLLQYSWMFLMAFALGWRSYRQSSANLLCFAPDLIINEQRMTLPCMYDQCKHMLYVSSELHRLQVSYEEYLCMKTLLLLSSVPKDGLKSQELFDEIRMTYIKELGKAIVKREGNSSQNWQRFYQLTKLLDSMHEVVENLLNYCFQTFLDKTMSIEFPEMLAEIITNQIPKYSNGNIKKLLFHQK
Lysosomal acid glucosylceramidase (Homo sapiens), sequence (P04062 whole entry, looked up): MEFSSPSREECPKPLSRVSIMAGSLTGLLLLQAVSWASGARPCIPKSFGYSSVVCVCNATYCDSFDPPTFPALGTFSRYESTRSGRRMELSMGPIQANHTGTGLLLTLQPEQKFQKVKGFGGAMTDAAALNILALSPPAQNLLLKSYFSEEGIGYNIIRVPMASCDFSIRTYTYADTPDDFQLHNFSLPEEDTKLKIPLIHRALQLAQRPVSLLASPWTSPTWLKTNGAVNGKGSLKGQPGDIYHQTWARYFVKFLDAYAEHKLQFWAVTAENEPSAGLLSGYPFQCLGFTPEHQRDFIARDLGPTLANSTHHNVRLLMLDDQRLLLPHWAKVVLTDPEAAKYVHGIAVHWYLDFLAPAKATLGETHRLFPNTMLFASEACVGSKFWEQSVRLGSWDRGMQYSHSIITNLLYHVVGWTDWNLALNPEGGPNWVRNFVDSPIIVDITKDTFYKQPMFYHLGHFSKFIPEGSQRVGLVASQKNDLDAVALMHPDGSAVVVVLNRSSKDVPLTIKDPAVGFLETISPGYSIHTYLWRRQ
Cytochrome P450 1A2 (Homo sapiens), sequence (P05177 whole entry, looked up): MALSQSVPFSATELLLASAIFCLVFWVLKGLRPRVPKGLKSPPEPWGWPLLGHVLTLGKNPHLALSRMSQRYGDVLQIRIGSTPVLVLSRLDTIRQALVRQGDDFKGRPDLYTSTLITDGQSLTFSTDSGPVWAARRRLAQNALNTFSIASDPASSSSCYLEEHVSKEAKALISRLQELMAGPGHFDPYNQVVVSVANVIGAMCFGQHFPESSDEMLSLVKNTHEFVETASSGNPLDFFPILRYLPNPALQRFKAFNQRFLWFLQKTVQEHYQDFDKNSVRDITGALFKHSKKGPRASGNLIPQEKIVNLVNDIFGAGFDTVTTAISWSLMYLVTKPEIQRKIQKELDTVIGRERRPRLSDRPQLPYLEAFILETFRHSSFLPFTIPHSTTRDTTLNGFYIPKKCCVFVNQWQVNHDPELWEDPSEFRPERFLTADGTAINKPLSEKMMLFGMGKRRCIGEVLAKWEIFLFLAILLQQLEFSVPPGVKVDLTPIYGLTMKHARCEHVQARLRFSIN

As for `O=C(O)/C=C\C(=O)Nc1ncn[nH]1`, the Potency in [1] is more than 11.4 µM; in experiment [6] it was more than 46 µM; in [7] it was more than 9.22 µM. In addition, the activity change, negative = inhibition in [2] was 8.44%; in [4], 2.25%. Also, the Potency entry in [3], in experiment [8] and in experiment [9] was “inactive” each time. For the same compound, in [5], the activity, negative = inhibition is 2.6%.

`O=C(O)c1cc(-c2ccc(-c3ccc(-c4cc(C(=O)O)c5cc(Cl)ccc5n4)cc3)cc2)nc2ccc(Cl)cc12`: the Potency in experiment [1] was more than 11.4 µM; in experiment [6], more than 46 µM; in experiment [7], more than 9.22 µM. Moreover, the activity change, negative = inhibition in experiment [2] is -6.84%; in experiment [3] it was -18.2% [at 2.29 µM]; in [4], -22%. Also, the activity, negative = inhibition in experiment [5] was -13.1%. Also, the Potency entry in experiment [8] and in [9] was “inactive” each time.

Consider `O=S(=O)(O)c1cc(N=[N+]([O-])c2cc(S(=O)(=O)O)c3ccccc3c2)cc2ccccc12`, for which the Potency in experiment [1] is more than 11.4 µM; in experiment [3], 1.26 µM (active); in [6], more than 46 µM; in [7], more than 9.22 µM. The activity change, negative = inhibition in [2] was 5.38%; in [4], 8.26%. In addition, the activity, negative = inhibition in [5] was -2.62%. The Potency entry in [8] and in [9] was “inactive” each time.

With `NCCSS(=O)(=O)CCN`, the values for the Potency in experiment [1], in experiment [6] and in [7] were more than 11.4 µM, more than 46 µM and more than 9.22 µM, respectively. Further, the activity change, negative = inhibition in experiment [2] was 7.23%; in experiment [3], -17.1% [at 2.29 µM]; in experiment [4] it was 7.63%. The activity, negative = inhibition in experiment [5] was -25%. Besides, the Potency result in [8] and in experiment [9] was “inactive” in each case.

Turning to `C=C(C)CNCCN`, the Potency in [1] was more than 11.4 µM; in [6] it was more than 46 µM; in experiment [7] it was more than 9.22 µM. Moreover, the activity change, negative = inhibition in [2] is 0.933%; in experiment [3] it was 2.2% [at 2.29 µM]; in [4], 17.5%. In addition, in experiment [5], the activity, negative = inhibition was 8.28%. The Potency result in experiment [8] and in [9] was “inactive” in each case.

For the compound `O=C(O)C(Cc1ccccc1-c1ccccc1)C(=O)O`, the Potency in experiment [1] is more than 11.4 µM; in [6] it was more than 46 µM; in [7], more than 9.22 µM. For the same compound, the activity change, negative = inhibition in [2] was 12.3%; in experiment [4], 3.57%. The Potency entry in experiment [3], in [8] and in experiment [9] was “inactive” in each case. Further, the activity, negative = inhibition in experiment [5] is -0.388%.

For the compound `CC(=O)[C@H]([C@@H](c1ccccc1)N1CCOCC1)N1CCOCC1`, the values for the Potency in experiment [1], in [6] and in [7] were more than 11.4 µM, more than 46 µM and more than 9.22 µM, respectively. The activity change, negative = inhibition is 4% in experiment [2] and 15.1% in experiment [4]. Moreover, the Potency result in experiment [3], in experiment [8] and in experiment [9] was “inactive” throughout. In addition, the activity, negative = inhibition in [5] was 4.56%.

With `Cc1ccc(/C(C#N)=C/c2cccc([N+](=O)[O-])c2)cc1`, the Potency was more than 11.4 µM in [1], 3.98 µM (active) in experiment [3], more than 46 µM in [6] and more than 9.22 µM in [7]. Further, the activity change, negative = inhibition in experiment [2] is 15.2%; in experiment [4], -0.124%. Besides, the activity, negative = inhibition in [5] was 11.8%. Further, the Potency entry in experiment [8] and in experiment [9] was “inactive” throughout.

On to `O=C(O)[C@@H]1CCN(Cc2oc(CO)cc(=O)c2O)C1`, for which the Potency in [1] is more than 11.4 µM; in experiment [3], 10 µM (active); in experiment [6] it was more than 46 µM; in experiment [7], more than 9.22 µM. Moreover, the activity change, negative = inhibition in [2] is 6.76%; in experiment [4], -8.96%. Besides, in [5], the activity, negative = inhibition is 16.1%. In addition, the Potency entry in experiment [8] and in experiment [9] was “inactive” each time.

In the case of `OCCCN=C1CCCCC1`, the Potency is more than 11.4 µM in experiment [1], more than 46 µM in experiment [6] and more than 9.22 µM in [7]. Further, the values for the activity change, negative = inhibition in experiment [2] and in experiment [4] were 14.4% and 7.24%, respectively. For the same compound, the Potency entry in experiment [3], in experiment [8] and in experiment [9] was “inactive” in each case. In addition, in [5], the activity, negative = inhibition is -19.6%.

For `Nc1nc(N)nc(CCCc2nc(N)nc(N)n2)n1`, the Potency was more than 11.4 µM in [1], more than 46 µM in [6] and more than 9.22 µM in [7]. Further, the activity change, negative = inhibition was -5.42% in experiment [2] and 6.45% in experiment [4]. Also, the Potency result in experiment [3], in experiment [8] and in experiment [9] was “inactive” each time. Also, the activity, negative = inhibition in experiment [5] is 1.14%.

Turning to `CN(C)S(=O)(=O)Nc1ccccn1`, the figures for the Potency in [1], in experiment [6] and in experiment [7] were more than 11.4 µM, more than 46 µM and more than 9.22 µM, respectively. The activity change, negative = inhibition is 2.01% in experiment [2] and 17.9% in experiment [4]. Besides, the Potency entry in experiment [3], in [8] and in experiment [9] was “inactive” each time. Moreover, the activity, negative = inhibition in experiment [5] was 8.85%.

`O=C(O)CSCCc1ccccc1`: the Potency in experiment [1] is more than 11.4 µM; in [6], more than 46 µM; in [7] it was more than 9.22 µM. The activity change, negative = inhibition was 6.88% in experiment [2] and -11.5% in experiment [4]. In addition, the Potency entry in experiment [3], in experiment [8] and in [9] was “inactive” each time. In experiment [5], the activity, negative = inhibition is 16.8%.

Consider `C/C(=N/Nc1nc(C)cc(=O)[nH]1)C(=O)O`, for which the Potency was more than 11.4 µM in experiment [1], more than 46 µM in experiment [6] and more than 9.22 µM in experiment [7]. Besides, the activity change, negative = inhibition in experiment [2] was 1.69%; in [4] it was 1.78%. Moreover, the Potency entry in experiment [3], in experiment [8] and in experiment [9] was “inactive” in each case. Moreover, the activity, negative = inhibition in [5] was -0.204%.

As to `O=C(O)c1cc(C(=O)O)nc(C(=O)O)c1`, the Potency in experiment [1] is more than 11.4 µM; in experiment [6], more than 46 µM; in experiment [7], more than 9.22 µM. Also, the activity change, negative = inhibition in experiment [2] is 7.15%; in [4], 0.674%. For the same compound, the Potency entry in [3], in experiment [8] and in [9] was “inactive” each time. For the same compound, the activity, negative = inhibition in experiment [5] is 3.63%.

Take `Nc1nc(N)c(CCCCc2ccccc2)c(N)n1`: the Potency in [1] is more than 11.4 µM; in experiment [6] it was more than 46 µM; in [7] it was more than 9.22 µM. The activity change, negative = inhibition in [2] was 17.9%; in experiment [3] it was -0.2% [at 2.29 µM]; in experiment [4], 2.59%. In addition, in experiment [5], the activity, negative = inhibition was 1.49%. Also, the Potency result in [8] and in [9] was “inactive” throughout.
